The list is not random: actives were taken first. Their share in the collection is about 10%.
IMPase inh: IMPase inhibition in cells | CHO-M1 cells, IP1 accumulation, HTRF TR-FRET ratio | inhibition (IP1 accumulation), % at 46.1 µM | 120,000 tested, under 10 active | P97697; active = well fitted curve in the direction sought with a large enough effect in the signal ratio, not every such curve was filed as active; inconclusive = small, poorly fitted or top-dose-only effect, or a change in a side signal; inactive = no such curve, though single readings can be large or run the other way; the % refers to the signal ratio;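 note: cells stimulated with carbachol in lithium chloride buffer; plate controls were DMSO basal wells for no effect and reference inhibitor wells for full effect; higher means more IMPase inhibition seen as more IP1 and lower FRET ratio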
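Carbachol-driven Gq signalling in CHO-M1 cells (2000/well) generates IP1. Compounds that block IMPase raise IP1 and so reduce the FRET signal from Eu-anti-IP1 and d2-IP1 after a 10 min room-temperature lysis.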
PNC inhibitor: inhibitors of perinucleolar compartment assembly; activity change (PNC), negative = inhibition, % at 10 µM; 140,000 tested, 3.1% active; PC3M PTB-GFP, PNC prevalence imaging, 16 h; stronger effect = lower value;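 active = readout at or below -70, meaning at least 70% loss of cells showing the perinucleolar compartment, a nuclear body marking cancer cells; inconclusive = readout between -30 and a set limit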;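 note: plate controls were DMSO wells for no effect and camptothecin positive control wells for full effect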
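Compounds are pinned in duplicate onto adhered PC3M cells stably expressing GFP-tagged PTB and incubated 16 h at 37 C. Cells are then fixed, nuclei stained with Hoechst, and PNC-positive cells counted.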
ALDH1A1 inh: ALDH1A1 (human) enzyme inhibition; Purified ALDH1A1, NADH fluorescence, propionaldehyde substrate; Potency, µM (series often up to 75.3 µM), for inactives: at the top dose activity, negative = inhibition, most hits filed as inhibitors; 220,000 tested, 7.3% active; AID 1030;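 note: potency is the fitted concentration of half-maximal effect; plate controls were no enzyme wells and a reference inhibitor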
Target sequence (P00352 whole entry, looked up): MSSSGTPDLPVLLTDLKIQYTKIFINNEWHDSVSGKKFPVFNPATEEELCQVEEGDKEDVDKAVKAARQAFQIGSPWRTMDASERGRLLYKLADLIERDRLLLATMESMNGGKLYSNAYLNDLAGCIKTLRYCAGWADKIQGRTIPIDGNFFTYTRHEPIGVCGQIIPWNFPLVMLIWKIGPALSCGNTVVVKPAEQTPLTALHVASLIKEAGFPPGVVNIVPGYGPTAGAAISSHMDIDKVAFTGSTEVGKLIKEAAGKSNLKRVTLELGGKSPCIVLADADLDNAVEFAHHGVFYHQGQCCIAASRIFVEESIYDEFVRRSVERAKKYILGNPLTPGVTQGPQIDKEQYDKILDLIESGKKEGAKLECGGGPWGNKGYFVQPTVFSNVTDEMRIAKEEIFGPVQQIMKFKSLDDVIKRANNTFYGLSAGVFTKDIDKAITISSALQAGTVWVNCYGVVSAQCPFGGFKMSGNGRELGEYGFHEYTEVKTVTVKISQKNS
HPGD inh: HPGD (human) dehydrogenase inhibition; P15428; purified HPGD, NADH fluorescence kinetic, PGE2 substrate; Potency, µM, without a hit: at the top dose activity change, negative = inhibition, usual class: inhibitors; 150,000 tested, 4.3% active; note: potency is the fitted concentration of half-maximal effect
Target sequence (P15428 whole entry, looked up): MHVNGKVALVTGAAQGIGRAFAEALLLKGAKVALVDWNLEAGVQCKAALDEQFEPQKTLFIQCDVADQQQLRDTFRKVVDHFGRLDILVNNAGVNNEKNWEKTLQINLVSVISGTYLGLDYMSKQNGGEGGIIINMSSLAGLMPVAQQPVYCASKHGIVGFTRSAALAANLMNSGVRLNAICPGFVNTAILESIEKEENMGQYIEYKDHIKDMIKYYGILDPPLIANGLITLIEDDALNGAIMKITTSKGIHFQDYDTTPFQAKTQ
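20 nM HPGD preincubated 15 min at room temperature with compound in 50 mM Tris-HCl pH 8, 0.01% Tween 20. Started with 1 mM NAD+ and 30 uM prostaglandin E2; NADH fluorescence (360/450 nm) read 5 times over 30-s intervals, last minus first.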
KinaseGlo FLuc: counter-screen: inhibitors of Kinase-Glo firefly luciferase. Q27757. 200,000 tested, 0.28% active. Kinase-Glo luciferase, ATP luminescence, 8 min. Potency, µM (top dose mostly 38.3 µM), for the others: at the top dose activity change, negative = inhibition, hits mostly inhibitors; active = well fitted inhibition curve with a large enough effect; inconclusive = small, poorly fitted or top-dose-only effect; note: potency is the fitted concentration of half-maximal effect; nearly all actives have a fitted effect of over 60% in size
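Substrate mix (final 50 mM imidazole pH 7.2, 50 mM KCl, 7 mM MgCl2, 10 uM ATP, 0.01% Tween 20, 0.05% BSA) plus pin-tool compound, then Kinase-Glo detection mix; 8 min ambient, luminescence read.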
LMNA splice mod: modulators of lamin A splicing. HeLa LMNA splicing GFP/RFP minigene ratio, 48 h. Potency, µM (titrated, usually from 46.1 µM), for inactives: at the highest dose ratio change, negative = inhibition, usual class: inhibitors. 200,000 tested, 0.01% active; active = well fitted inhibition curve with a large enough effect in the signal ratio, with a control signal flat, not every such curve was filed as active; inconclusive = small, poorly fitted or top-dose-only effect, or effect the other way, or a change in a side signal; the % refers to the signal ratio; note: potency is the fitted concentration of half-maximal effect
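S3 HeLa cells stably expressing lamin A-EGFP splicing minigene plus DsRed2, 600 cells/well, 48 h compound exposure at 37C. Laser-scanning cytometry; analysed as GFP (500-530 nm)/RFP (575-640 nm) total intensity ratio; 0.5% DMSO vehicle.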
* hit, by the source's call; ! = not active in a repeat; [ ] = remark or other dose. Unless noted, calls come from the whole dose curve; as a rule, active = well fitted inhibition curve with a large enough effect (not every such curve was filed as active); inconclusive = small, poorly fitted or top-dose-only effect, or another doubt; inactive = no such curve, though single readings can be large or run the other way. Unless noted, % is set by controls: 0 for no effect and ±100 for the full control effect.

Screening CCc1ccccc1NC(=O)CSc1ncccc1C(=O)O returned LMNA splice mod -8.5%[46 µM].
COc1c(O)cccc1O was read as ALDH1A1 inh 6.1%, HPGD inh -9.5% and KinaseGlo FLuc 1.0%.
`CC(C)c1ccc(/C(C(=O)O)=C(\O)C(=O)O)cc1` gave ALDH1A1 inh 1.9%[13.5 µM], HPGD inh -15.8% and KinaseGlo FLuc -4.0%[7.66 µM].
For O=C(Nc1c(O)c2ccccc2oc1=O)c1cccc(F)c1 the results were IMPase inh -0.7.
CC1CCCCN1S(=O)(=O)c1ccc(C(=O)Nc2sccc2C(N)=O)cc1 (centres undefined) was read as IMPase inh 8.3, PNC inhibitor inconclusive, ALDH1A1 inh 14.1µM*, HPGD inh 28.2µM*, KinaseGlo FLuc -7.7% and LMNA splice mod inconclusive.
`COc1ccc2c(c1)O[C@H](c1ccc3c(c1)OCO3)[C@@H](OC(=O)N[C@H]1CCCc3ccccc31)C2=O` gave PNC inhibitor inconclusive, ALDH1A1 inh 11.5%, HPGD inh 0.8%, KinaseGlo FLuc 2.0% and LMNA splice mod inconclusive.
Screening CCOc1cc(C2C(C#N)=C(N)SC(N)=C2C#N)ccc1OCCN1CCOCC1 returned IMPase inh -25.9, PNC inhibitor inconclusive, ALDH1A1 inh 7.94µM*, HPGD inh 22.4µM*, KinaseGlo FLuc 0.8% and LMNA splice mod -13.3%.
`CCN(CC)S(=O)(=O)c1ccc(OC)c(-n2cnnn2)c1` gave ALDH1A1 inh 7.94µM*, KinaseGlo FLuc 5.6% and LMNA splice mod 8.9%[46 µM].
For CCCCCCN1C=CC=C/C1=C/C=C(C#N)C#N the results were PNC inhibitor -21.7, ALDH1A1 inh 0.9%, HPGD inh 11.2µM*, KinaseGlo FLuc -2.4% and LMNA splice mod inconclusive.
O=C(Cc1ccccc1)Nc1ccc(N2CCCC2)cc1 was read as IMPase inh 19.6, PNC inhibitor 4.9, ALDH1A1 inh inconclusive, HPGD inh -8.9%, KinaseGlo FLuc -7.3% and LMNA splice mod 2.2%.
Cc1ccc(C(C)C)c(Oc2nnnn2-c2ccccc2)c1 was read as IMPase inh 7.6, PNC inhibitor inconclusive, ALDH1A1 inh 17.8µM*, HPGD inh -2.8%, KinaseGlo FLuc 0.4% and LMNA splice mod -0.9%.
Screening Clc1ccccc1Cn1nnc2c(N3CCOCC3)nc(C3CC3)nc21 returned IMPase inh 6.1, PNC inhibitor 0.7, ALDH1A1 inh 20µM*, HPGD inh -14.0%, KinaseGlo FLuc 0.2% and LMNA splice mod 1.1%.
Screening CCOC(=O)C1=C(O)/C(=C\c2ccc(CNC(=O)C(=O)Nc3ccccc3)o2)N=C1C returned IMPase inh 14.2, PNC inhibitor inconclusive, ALDH1A1 inh 11.2µM*, HPGD inh 31.6µM*, KinaseGlo FLuc -5.5% and LMNA splice mod inconclusive.
O=C(/C(=N\Nc1ccccc1)Sc1nnnn1-c1ccccc1)c1ccccc1 was read as PNC inhibitor -13.4, ALDH1A1 inh 1.41µM*, HPGD inh -16.0%, KinaseGlo FLuc 1.4% and LMNA splice mod 14.7%.
COC(=O)c1cc2c(C)nn(-c3ccccc3)c2s1 was read as IMPase inh 2.8, PNC inhibitor -8.5, ALDH1A1 inh inconclusive, HPGD inh inconclusive, KinaseGlo FLuc 0.5% and LMNA splice mod 8.0%.
O=C(CSc1nnnn1C1CCCC1)c1ccc2c(c1)OCCO2 was read as IMPase inh 4.7, PNC inhibitor 24.5, ALDH1A1 inh 3.16µM*, HPGD inh -19.4%, KinaseGlo FLuc 2.1% and LMNA splice mod 1.4%.
Screening O=C(O)CSC1=NCCN1 returned ALDH1A1 inh 20.3%[13.5 µM], HPGD inh -5.9% and KinaseGlo FLuc -1.2%[7.66 µM].
Screening CC1=C(/C=C/C(C)=C/C=C/C(C)=C/C=O)C(C)(C)CCC1 returned ALDH1A1 inh 22.4µM* and HPGD inh -12.7%.
For COc1ccc(-n2c(=O)c(CCc3ccccc3)nc3cnc(N(C)C)nc32)cc1 the results were ALDH1A1 inh inconclusive, HPGD inh -7.6% and KinaseGlo FLuc -1.6%.
For Clc1ccc(-n2nnc(-c3nccs3)n2)cc1Cl the results were ALDH1A1 inh 25.1µM*.
Screening O=C(CN1C(=O)C2CCCCC2C1=O)OCn1nnc2ccccc2c1=O (centres undefined) returned ALDH1A1 inh inconclusive, KinaseGlo FLuc 0.5% and LMNA splice mod -19.1%[46 µM].
Screening CC(Oc1ccccc1)C(=O)Nc1ccccc1O (centres undefined) returned IMPase inh 2.5, PNC inhibitor -0.2, ALDH1A1 inh 3.6%, HPGD inh 7.08µM*, KinaseGlo FLuc 0.5% and LMNA splice mod 9.3%.
S=c1[nH]nc(COc2ccccc2)n1C1CCCCC1 was read as IMPase inh -8.2, PNC inhibitor -6.4, ALDH1A1 inh inconclusive, HPGD inh 22.4µM*, KinaseGlo FLuc 2.8% and LMNA splice mod 3.4%.
Screening COc1ncnc2sc(-c3ccccc3)cc12 returned IMPase inh 1.8, PNC inhibitor 13.3, ALDH1A1 inh inconclusive, HPGD inh inconclusive, KinaseGlo FLuc 10µM* and LMNA splice mod 5.9%.
`Cc1ccc(N=Nc2c(O)c(S(=O)(=O)O)cc3cc(S(=O)(=O)O)ccc23)c(C)c1` gave ALDH1A1 inh inconclusive, HPGD inh -7.7% and KinaseGlo FLuc -5.6%[7.66 µM].
Screening COC(=O)c1nnn(CC(=O)NC(=O)Nc2cccc(C)c2C)c1C(=O)OC returned PNC inhibitor -113.4*, ALDH1A1 inh 4.0%, HPGD inh -7.3%, KinaseGlo FLuc -1.4% and LMNA splice mod -1.6%.
`Cc1nn(-c2ccccc2)c(C)c1/C=N/NC(=O)c1cc(-c2ccccc2)n[nH]1` gave IMPase inh 18.6, PNC inhibitor -87.4*, ALDH1A1 inh 4.1%, HPGD inh -16.5%, KinaseGlo FLuc -0.2% and LMNA splice mod inconclusive.
Screening CCOC(=O)CNC(c1ccccc1)c1cc(Br)ccc1NC(=O)CCN1CCOCC1 (centres undefined) returned PNC inhibitor -17.7, ALDH1A1 inh inconclusive, HPGD inh 31.6µM*, KinaseGlo FLuc 0.2% and LMNA splice mod inconclusive.
`COc1ccc(Oc2nc3c(c(=O)n(C)c(=O)n3C)n2Cc2ccc(Cl)cc2Cl)cc1` gave LMNA splice mod 2.1%[46 µM].
COc1ccc(Oc2cnn(-c3ccccc3)c(=O)c2Br)cc1 was read as ALDH1A1 inh 25.1µM* and KinaseGlo FLuc -1.7%.
For CC1CCN(C(=O)c2cnn(-c3cccc(Cl)c3)c2C2CCN(C(=O)OC(C)(C)C)CC2)CC1 the results were LMNA splice mod -2.5%[46 µM].
Cc1cc(=O)oc2ccc(OCC(=O)NCc3ccco3)cc12 was read as IMPase inh 2.8, PNC inhibitor -15.9, ALDH1A1 inh inconclusive, HPGD inh -23.4%, KinaseGlo FLuc -1.7% and LMNA splice mod 13.3%.
CC1CN(C(=S)c2cccc([N+](=O)[O-])c2)CC(C)O1 (centres undefined) was read as ALDH1A1 inh 7.94µM* and KinaseGlo FLuc 1.1%.

From PubChem
